Assay results from PubChem BioAssay (NCATS).
Results filed as inconclusive are left out. Entries that show only a call come without a potency. Calls of active or inactive are those of the source. Calls come from the whole dose curve; as a rule, active = well fitted inhibition curve with a large enough effect; inconclusive = small, poorly fitted or top-dose-only effect; inactive = flat fitted curve, though single readings scatter.

test system: FAB9; experiment: qHTS profiling for inhibitors of Plasmodium falciparum proliferation (AID 504749); note: nearly all actives have a fitted effect of over 60% in size; conditions: P. falciparum in erythrocytes, SYBR Green DNA, 72 h; series mostly up to 28.7 µM
Outline: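 Parasite proliferation within erythrocytes, 72 h exposure. Endpoint: SYBR Green I fluorescence after overnight lysis at room temperature. Controls: 0.29 uM artemisinin, DMSO.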
Potency is the fitted concentration of half-maximal effect.

| Structure (SMILES) | Potency |
| --- | --- |
| CCCC(=O)Nc1ncnc2c1ncn2C1OC2COP(=O)(O)OC2C1OC(=O)CCC (stereo not given) | inactive |
| CCCCCCCCCCCCCC[n+]1ccc(C)cc1 | 12600 nM (active) |
| C[C@]12CCC(=O)C=C1CC[C@@H]1[C@@H]2[C@@H](O)C[C@@]2(C)[C@H]1CC[C@]2(O)C(=O)COP(=O)(O)O | inactive |
| CC(NNC(=O)c1ccccc1)c1ccccc1 (stereo not given) | inactive |
| COC(C(=O)C(O)C(C)O)C1Cc2cc3cc(OC4CC(OC5CC(O)C(O)C(C)O5)C(O)C(C)O4)c(C)c(O)c3c(O)c2C(=O)C1OC1CC(OC2CC(OC3CC(C)(O)C(O)C(C)O3)C(O)C(C)O2)C(O)C(C)O1 (stereo not given) | 1580 nM (active) |
| Nc1c(N=Nc2ccc(-c3ccc(N=Nc4cc(S(=O)(=O)O)c5ccccc5c4N)cc3)cc2)cc(S(=O)(=O)O)c2ccccc12 | inactive |
| Cc1c(C)c2c(c(C)c1O)CC[C@@](C)(CCC[C@H](C)CCC[C@H](C)CCCC(C)C)O2 | inactive |
| CCN(CC)CCOc1ccc(-c2nc3cc(Cl)ccc3s2)cc1 | inactive |
| CCOC(=O)C1=C(C)NC(C)=C(C(=O)OCC)C1c1ccccc1C=CC(=O)OC(C)(C)C | 11200 nM (active) |
| CC(C)N=c1cc2n(-c3ccc(Cl)cc3)c3ccccc3nc-2cc1Nc1ccc(Cl)cc1 | inactive |
| COC(=O)[C@H]1[C@H]2C[C@@H]3c4[nH]c5ccccc5c4CCN3C[C@H]2C[C@@H](OC(=O)c2cc(OC)c(OC)c(OC)c2)[C@@H]1OC | 1260 nM (active) |
| CC1=C(/C=C/C(C)=C/C=C/C(C)=C/C=C/C=C(C)/C=C/C=C(C)/C=C/C2=C(C)CCCC2(C)C)C(C)(C)CCC1 | inactive |
| Cc1cn([C@H]2C[C@H](O)[C@@H](CO)O2)c(=O)[nH]c1=O | inactive |
| C#C[C@]1(O)CC[C@H]2[C@@H]3CCC4=CCCC[C@@H]4[C@H]3C(=C)C[C@@]21CC | inactive |
| CCCCCCCCCCCCCCCC(=O)OCC(COC(=O)CCCCCCCCCCCCCCC)OC(=O)CCCCCCCCCCCCCCC | inactive |
| CC(C(=O)O)c1ccc(N2Cc3ccccc3C2=O)cc1 (stereo not given) | inactive |
| CC(C)=O | inactive |
| Cc1c(C)c2c(c(C)c1O)CC[C@@](C)(CCC[C@@H](C)CCC[C@@H](C)CCCC(C)C)O2 | inactive |
| CO[C@H](C(=O)[C@@H](O)[C@@H](C)O)C1Cc2cc3cc(O[C@H]4C[C@@H](O[C@H]5C[C@@H](O)[C@H](O)[C@@H](C)O5)[C@@H](O)[C@@H](C)O4)c(C)c(O)c3c(O)c2C(=O)[C@H]1O[C@H]1C[C@@H](O[C@H]2C[C@@H](O[C@H]3C[C@](C)(O)[C@H](O)[C@@H](C)O3)[C@H](O)[C@@H](C)O2)[C@H](O)[C@@H](C)O1 (stereo not given in full) | 562 nM (active) |
| O=C(O)CN(CCN(CC(=O)O)CC(=O)O)CC(=O)O | inactive |
| CCC(=O)NCCC1CCc2ccc3c(c21)CCO3 (stereo not given) | inactive |
| CCOc1ccc2c(c1)C(C)=CC(C)(C)N2 | inactive |
| COCC(=O)Nc1cc(Sc2ccccc2)ccc1N=C(NC(=O)OC)NC(=O)OC | inactive |
| Cc1cc(C(=O)NNCc2ccccc2)no1 | inactive |
| IC(I)I | inactive |
| C=CCSSSCC=C | inactive |
| O=C(O)c1cc(=O)c2c3nc4ccccc4oc-3cc(=O)c2[nH]1 | inactive |
| CCCCCCC(O)C/C=C/CCCCCCCC(=O)O (stereo not given) | inactive |
| C[C@]12O[C@H](C[C@]1(O)CO)n1c3ccccc3c3c4c(c5c6ccccc6n2c5c31)CNC4=O | 2000 nM (active) |
| CC1=CCC(C(C)(C)O)CC1 (stereo not given) | inactive |
